# Most compounds without a hit are left out; they make up all but 4.1% or so of the library.
# hcDAF-12 act = H. contortus DAF-12 activation, primary screen; HEK293 hcDAF-12 lit1-tk-luc reporter, luminescence; 0% DMSO, 100% Δ7-dafachronic acid; activation, % at 6.8 µM; 370,000 compounds, 1.4% hits; AID 652067;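 active means activation above the mean of all tested compounds plus 3 SD, cut at about 5.5% in these data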;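 further: 100% = response to 3 µM Δ7-dafachronic acid high control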
# ssDAF12 agonist = S. stercoralis DAF-12 activation, primary screen. HEK293 ssDAF-12/GRIP1 lit1-tk-luc reporter, luminescence; % of 3 µM dafachronic acid response. activation, % at 6.8 µM. 370,000 compounds, 1% hits;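 active means activation above the mean over all tested compounds plus 3 SD, cut at about 0.9% in these data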;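 further: 0% = DMSO-only wells and 100% = 3 µM delta7-dafachronic acid wells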
# hgDAF-12 ag = agonists of H. glycines DAF-12 nuclear receptor. activation, % at 6.8 µM. AID 687014. HEK293 GAL4-hgDAF12 UAS-luciferase reporter, agonist luminescence; normalized to butyrate control. 370,000 compounds, 1.8% hits;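 active means activation above a cutoff set at the mean of all screened compounds plus 3 SD, cut at about 10% in these data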;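 further: 0% = DMSO wells and 100% = sodium butyrate wells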
# DAX1 inh-1 = inhibits human nuclear receptor DAX1; P51843; HEK293 Gal4-DAX1 luciferase reporter, luminescence; inhibition, % at 6.75 µM; 340,000 compounds, 0.99% hits;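 active means inhibition above the mean over all tested compounds plus 3 SD, cut at about 4.2% in these data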;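 further: 0% = DAX1-transfected cells with DMSO and 100% = empty-vector control cells with DMSO; inhibition shows as a rise in luminescence from relieved DAX1 repression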
# Target sequence (P51843 207-470 limits assumed): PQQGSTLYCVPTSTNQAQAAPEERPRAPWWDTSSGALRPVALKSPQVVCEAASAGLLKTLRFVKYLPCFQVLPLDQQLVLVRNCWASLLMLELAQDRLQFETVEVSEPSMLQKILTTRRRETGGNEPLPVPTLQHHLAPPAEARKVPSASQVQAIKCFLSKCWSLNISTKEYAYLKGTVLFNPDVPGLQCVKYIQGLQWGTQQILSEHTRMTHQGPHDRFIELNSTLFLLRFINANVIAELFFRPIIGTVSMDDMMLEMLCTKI
# DAX1 inh-2 = inhibitors of DAX1 repression of SF-1 activated StAR promoter | 370,000 compounds, 1.1% hits | HEK293T StAR-luciferase reporter, SF-1/DAX-1 repression relief | inhibition, % at 6.8 µM;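 active means inhibition above the mean over all tested compounds plus 3 SD, cut at about 3.6% in these data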;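 further: 0% = DAX-1 cells with DMSO and 100% = cells lacking DAX-1 with DMSO; higher inhibition means more luminescence from relief of DAX-1 repression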
# Starred values were filed as active, the others as inactive; . = no result shown.
SMILES,hcDAF-12 act,ssDAF12 agonist,hgDAF-12 ag,DAX1 inh-1,DAX1 inh-2
CSc1nc2ccc(NC(=O)CS(=O)(=O)c3ccccc3)cc2s1,1,0,11*,3,2
Cc1nc2c(C)cccn2c1/C(O)=C1\C(=O)C(=O)N(CCN(C)C)C1c1ccccc1 (centres undefined),-2,1.0*,-1,5.8*,0
CC(=O)Nc1sc(N/N=C\c2ccccc2)nc1-c1cccs1,6.2*,1.7*,10,1,0
O=C1/C(=C\c2ccncc2)CCc2ccccc21,0,-1,3,0,0
Cn1nccc1-c1ccc(C(=O)NCc2ccco2)c2occc12,1,0,13*,.,3
NC(=O)c1ccccc1NC(=O)/C=C/c1ccc(Cl)cc1,2,0,13*,-1,1
Cc1ccccc1Cn1nnc(-c2ccc(C(=O)O)cc2)n1,-2,0,0,0,0
O=c1cc(-c2ccc(O)cc2)oc2ccccc12,1,-1,9,3,3
CC1(c2nnnn2C2CCCCC2)CSCC(=O)N1CCc1ccc(O)cc1 (centres undefined),-4,-1,3,.,-1
COC(=O)[C@]12C[C@H](CC(=O)N3CCN(C(=O)c4ccco4)CC3)C(=O)N(CCc3ccc(OC)c(OC)c3)C1=C[C@H](C1CCCC1)O[C@@H]2C,-1,-2,-1,.,-1
O=C(COn1nnc2ccc(C(F)(F)F)cc21)Nc1c(Cl)cccc1Cl,0,15*,-2,-2,1
Cc1ccc(NC(=O)c2ccc3nccnc3c2)c(C)c1,2,0,12*,-1,1
O=C(CSc1ccc2ccccc2n1)c1ccc2c(c1)OCO2,5,2.3*,10,2,3
CCC(=O)Nc1nnc(/C=C/c2ccccc2)s1,0,-1,6,5.3*,1
CCOC(=O)c1[nH]c2ccccc2c1NC(=S)Nc1cccc(C)c1,5.8*,0,-1,4,-1
Cc1ccc(O)c(NC(=O)c2onc(C)c2Cl)c1,6.0*,1.8*,4,3,0
O=C(O)c1ccc(N/N=C/c2ccc3nccnc3c2)cc1,-6,-4,-14,-8,-2
O=C(CC1CCCC1)NNC(=O)c1ccccc1O,0,1.3*,5,4,0
CC(=O)Nc1ccc(/C=N/Nc2nncc3ccccc23)cc1,3,0,9,5.0*,1
C[C@H]1[C@@H](NC(=O)C2CCC2)CC[C@@]23CCCN2C(=O)CCC[C@@H]13,0,-2,2,.,.
C[C@H](O)[C@@H]1CN2CCc3c([nH]c4c(-c5ccccc5)cccc34)[C@@H]2C[C@@H]1N(C)C(=O)c1ccco1,-3,-1,-3,.,-1
COC(=O)c1ccc(NC(=O)Nc2ccccc2F)cc1,5,0,12*,0,3
Cc1ccc2nc(NC(=O)C3CCCN(S(=O)(=O)c4cnc[nH]4)C3)sc2c1 (centres undefined),3,-1,8,6.3*,3
Cc1ccc(C(=O)C(OC(=O)CCC(=O)Nc2cccc(C)c2)c2ccccc2)cc1 (centres undefined),0,0,0,4.7*,0
CCCN(CC(=O)Nc1cccc(Br)c1)CC(=O)Nc1ccc(F)c(F)c1F,0,-2,0,-1,-1
SMILES,hcDAF-12 act,ssDAF12 agonist,hgDAF-12 ag,DAX1 inh-1,DAX1 inh-2
CCCNC(=O)c1cc(-c2ccc3c(c2)OCO3)on1,2,0,11*,0,3
Cc1ccccc1-c1cc2nc(-c3ccc([N+](=O)[O-])cc3)cc(=O)n2[nH]1,1,-1,-1,-1,-1
Cc1cccc(-c2cc3nc(C)cc(N4CC(C)CC(C)C4)n3n2)c1 (centres undefined),-2,-1,1,1,0
O=C(NCc1ccccc1)c1ccc(CO)cc1,-2,0,-2,.,-1
CCCCCN1CCCCC(NC(=O)c2ccc(F)cc2)C1=O (centres undefined),-2,-1,-2,.,-1
N/C(Cc1cccc2ccccc12)=N\O,5.7*,0,2,0,1
COc1ccc(-c2cc3c(=O)n(CC(=O)Nc4ccc(Cl)cc4)nc(C)n3n2)cc1,6.4*,-1,1,1,1
C/C(=N\NC1=NCCN1)c1ccc(Cl)cc1,0,-1,0,1,0
O=C(C1CCCN1S(=O)(=O)c1ccc(Br)s1)N1CCN(c2ccccc2)CC1 (centres undefined),0,-1,-5,.,-1
COc1ccc(C2=Nn3c(nnc3C3CCCCC3)SC2)cc1,-6,-2,-4,.,-4
O=c1cccccc1NN=C1CCCCCC1,1,-1,4,3,1
